According to PubChem BioAssay AID589 (National Center for Advancing Translational Sciences (NCATS), 2007):
Among all 59,000 compounds or so, about 6,200 (11%) were called active. Another 9% or so got no clear call; they are omitted. Cut-off read from the data, not from the text of the source: active = max dye-equivalent concentration above about 10 nM; inconclusive = mostly about 1.1 nM to 9.6 nM; inactive = weaker than that. Many of the other results were omitted from the sample, so actives are more common in it than they were.

Assay: qHTS Assay for Spectroscopic Profiling in 4-MU Spectral Region
Details: compound autofluorescence, 340/450 nm, 4-MU equivalents; active compounds read high
How it was run: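 Compounds in 100 mM Tris, pH 8.0, sat 15 min at room temperature before fluorescence was read at 340 nm excitation/450 nm emission; a per-plate six-point 4-MU standard curve converted signals to dye-equivalent concentration at each compound concentration.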
For c1n[nH]c(NCc2ccc3c(c2)OCO3)n1, the max dye-equivalent concentration was “inactive”. In the case of CC(C)Cc1nc(N2CCOCC2)c(C#N)c2c1CCC2, the max dye-equivalent concentration is reported as 56 nM (active). For Cc1ccnc(NC(=O)c2ccc(NC(=O)c3ccco3)cc2)c1, the max dye-equivalent concentration was “inactive”. For CC(=O)c1c(C)n(-c2ccc(N(C)C)cc2)c2ccc(OCC(N)=O)cc12, the max dye-equivalent concentration was “inactive”. With COc1ccc(NC(=O)N2CC3(CCN(C(=O)c4cccn4C)CC3)C2)cc1 the max dye-equivalent concentration was “inactive”. With Cc1cc(C)c2c(n1)nn1c(N3CCOCC3)cc(C)nc21 the max dye-equivalent concentration was 6300 nM (active). With Cc1ccc(C(=O)NCC(=O)O)cc1S(=O)(=O)N1CCCCC1 the max dye-equivalent concentration was “inactive”. In the case of COc1ccc2oc(=O)c(C(=O)N3CCN(c4ccccc4F)CC3)cc2c1, the max dye-equivalent concentration is reported as 39 nM (active). In the case of O=C(Nc1c[nH]c(=O)[nH]c1=O)Oc1ccccc1, the max dye-equivalent concentration is reported as “inactive”. In the case of COc1ccc(NC(=O)c2c(SC)nsc2SC)cc1, the max dye-equivalent concentration is reported as “inactive”. In the case of Cc1cccn2c(=O)c3cc(C(=O)NCc4ccccn4)n(C)c3nc12, the max dye-equivalent concentration is reported as 190 nM (active). With c1ccc(CCN2CN=C(Nc3nc4ccccc4o3)NC2)cc1 the max dye-equivalent concentration was “inactive”. In the case of COc1ccccc1N(CC(=O)N1CCCCC1)S(=O)(=O)c1ccccc1, the max dye-equivalent concentration is reported as “inactive”. With CNC(=O)CSc1nnnn1-c1ccc(C)cc1C the max dye-equivalent concentration was “inactive”. For O=C(c1ccco1)N1CCN(C(=O)C2c3ccccc3Oc3ccccc32)CC1, the max dye-equivalent concentration was “inactive”. With O=C(Nc1c(Cl)cccc1Cl)C1CCC1 the max dye-equivalent concentration was “inactive”. With CCOc1ccc2c(c1)cc(CN(C(=O)CC)C1CCCCC1)c1nnnn12 the max dye-equivalent concentration was “inactive”. For COc1cccc(N2C(=O)CC(N3CCN(S(=O)(=O)c4ccccc4)CC3)C2=O)c1 (stereo not drawn), the max dye-equivalent concentration was “inactive”. For COC(=O)c1cc(C(=O)OC)cc(N2C(=O)CC(N3CCN(c4ccccc4)CC3)C2=O)c1 (stereo not drawn), the max dye-equivalent concentration was “inactive”. In the case of O=C(NCCN=C1NS(=O)(=O)c2ccccc21)c1ccc(S(=O)(=O)N2CCOCC2)cc1, the max dye-equivalent concentration is reported as “inactive”. For CC(Sc1nc2ccccc2c(=O)n1Cc1ccco1)C(=O)c1ccccc1 (stereo not drawn), the max dye-equivalent concentration was “inactive”. In the case of COc1ccc(C(=O)Nc2ccc(S(=O)(=O)Nc3onc(C)c3C)cc2)cc1OC, the max dye-equivalent concentration is reported as “inactive”. For CCOC(=O)C1=C(CNC2CCCCC2)NC(=O)NC1c1cc(C)ccc1C (stereo not drawn), the max dye-equivalent concentration was “inactive”. In the case of COc1ccc(OCCCC(=O)Nc2nnc(C3CCCO3)s2)cc1 (stereo not drawn), the max dye-equivalent concentration is reported as “inactive”. With NCCNCC1CCNCC1 the max dye-equivalent concentration was “inactive”. With COc1ccc(-c2ccnc(SCC(=O)N3CCOCC3)n2)cc1 the max dye-equivalent concentration was 110 nM (active). In the case of CC(c1ccco1)N(C(=O)c1ccc(S(=O)(=O)N2CCCCC2)cc1)c1ccccn1 (stereo not drawn), the max dye-equivalent concentration is reported as “inactive”. With Cc1ccc2cc(C#N)c(SCC(=O)NCC3CCCO3)nc2c1C (stereo not drawn) the max dye-equivalent concentration was “inactive”. For Cc1cccc(N)c1SC1CCCCC1O (stereo not drawn), the max dye-equivalent concentration was “inactive”. In the case of COC(=O)c1ccc(CSc2nncn2C)cc1, the max dye-equivalent concentration is reported as “inactive”. For CCC(CC)C(=O)Nc1cc(C(=O)OC)cc(C(=O)OC)c1, the max dye-equivalent concentration was “inactive”. For CCCc1nc(-c2ccccc2O)n(-c2ccccc2)n1, the max dye-equivalent concentration was “inactive”. With N#Cc1c(N)sc2c1CCN(C(=O)OCc1ccccc1)C2 the max dye-equivalent concentration was “inactive”. In the case of CCc1ccc2oc(-c3ccc(N)cc3)nc2c1, the max dye-equivalent concentration is reported as 120 nM (active). In the case of O=C(Nc1ccccc1F)C1C2C=CC3(O2)C1C(=O)N(c1cccnc1)C3C(=O)NC1CCCCC1 (stereo not drawn), the max dye-equivalent concentration is reported as “inactive”. With CCOC(=O)c1sc(NC(=O)c2cc(S(=O)(=O)N3CCOCC3)ccc2C)nc1C the max dye-equivalent concentration was “inactive”. For CCc1nnc(NC(=O)c2c(O)c3c([nH]c2=O)CCCC3)s1, the max dye-equivalent concentration was “inactive”. For Cc1cc(NC(=O)c2cnn3cccnc23)n(-c2ccccc2)n1, the max dye-equivalent concentration was “inactive”. With Cc1cnc(CNc2nc(-c3cccnc3)nc3ccccc23)cn1 the max dye-equivalent concentration was “inactive”. In the case of c1ccc(CCn2nnnc2CN2CCN(C3CCCC3)CC2)cc1, the max dye-equivalent concentration is reported as “inactive”. For CC1CCCCC1NC(=O)CSc1nnc(N)s1 (stereo not drawn), the max dye-equivalent concentration was “inactive”. In the case of CC1(C)CC(=O)c2sc(N)nc2C1, the max dye-equivalent concentration is reported as “inactive”. In the case of Cc1occc1C(=O)Nc1cccc(Cn2cccn2)c1, the max dye-equivalent concentration is reported as “inactive”. For O=C(O)c1ccc(C(=O)c2ccccc2C(=O)O)cc1C(=O)O, the max dye-equivalent concentration was “inactive”. For Cc1ccc(CNC(=O)CN2CCN(Cc3ccc(Cl)cc3)C2=O)cc1, the max dye-equivalent concentration was “inactive”. In the case of C[C@H](NC(=O)OC(C)(C)C)c1nnc(SCC(=O)Nc2ccc(Br)cc2)o1, the max dye-equivalent concentration is reported as “inactive”. With Cc1cccc(NC(=O)C2CCCN2S(=O)(=O)c2ccc(F)cc2)c1C (stereo not drawn) the max dye-equivalent concentration was “inactive”. In the case of Cc1cccc(-n2ncc3c(N4CCc5ccccc54)ncnc32)c1, the max dye-equivalent concentration is reported as 18 nM (active). In the case of O=c1c(-c2ccc(F)cc2)nc2cncnc2n1-c1ccccc1, the max dye-equivalent concentration is reported as “inactive”. With O=C(CC1OC(=O)c2ccccc21)NC1CCCCC1 (stereo not drawn) the max dye-equivalent concentration was “inactive”. With CCOc1cc(C(=O)N2CCc3cc(OC)c(OC)cc3C2)ccc1OC(F)F the max dye-equivalent concentration was “inactive”. With CCCCOc1ccc(-c2nnc(-c3ccco3)o2)cc1 the max dye-equivalent concentration was “inactive”. With Cc1ccc2[nH]c3c(c2c1)CN(C(=O)CN1CCN(c2ccccc2)CC1)CC3 the max dye-equivalent concentration was “inactive”. In the case of COC(=O)C1(S(=O)(=O)C2(C(=O)OC)CCCC2)CCCC1, the max dye-equivalent concentration is reported as “inactive”. For COC(=O)Cc1nc2ccccc2[nH]1, the max dye-equivalent concentration was “inactive”. With CC(C)OC(=O)C(C#N)c1nc2ccccc2nc1N1CCN(Cc2ccc3c(c2)OCO3)CC1 (stereo not drawn) the max dye-equivalent concentration was 110 nM (active). For COCCn1nnnc1C(c1cc2ccc(OC)cc2[nH]c1=O)N1CCc2ccccc2C1 (stereo not drawn), the max dye-equivalent concentration was 17 nM (active). In the case of CCC(=O)Nc1ccc(C(=O)Nc2ccc3c(c2)C(=O)N(CC2CCCO2)C3=O)cc1 (stereo not drawn), the max dye-equivalent concentration is reported as 120 nM (active). In the case of CC1(C)C2CCC1(C)C(OC(=O)CCn1ccnc1)C2 (stereo not drawn), the max dye-equivalent concentration is reported as “inactive”. For COc1ccc2[nH]c3cc4c(=O)c5cc(OC)ccc5[nH]c4cc3c(=O)c2c1, the max dye-equivalent concentration was “inactive”. In the case of CC(C)n1c(SCC(=O)Nc2ccccc2N2CCCCC2)nc2c1c(=O)n(C)c(=O)n2C, the max dye-equivalent concentration is reported as “inactive”. In the case of CCOc1ccccc1NC(=O)CCN1CCN(S(=O)(=O)c2ccc(OC)cc2)CC1, the max dye-equivalent concentration is reported as “inactive”. For CC(C)(C)OC(=O)c1c(N)n(CCCN2CCCC2=O)c2nc3ccccc3nc12, the max dye-equivalent concentration was 6400 nM (active). For CCOC(=O)c1c(NC(=O)CSc2nnc(C)c(=O)[nH]2)sc2c1CCC2, the max dye-equivalent concentration was “inactive”. With O=C(O)c1ccc(NC(=O)C2CCCCC2)cc1 the max dye-equivalent concentration was “inactive”. For COc1ccc(-c2nc3n(c2Br)CCC3)cc1, the max dye-equivalent concentration was “inactive”. In the case of COc1ccc2c(CC(=O)Nc3nnc(C4CC4)s3)coc2c1, the max dye-equivalent concentration is reported as 11 nM (active). For COC(=O)C1=C(C)NC(=O)NC1/C=C/c1ccccc1 (stereo not drawn), the max dye-equivalent concentration was “inactive”. For Cc1cccc2cc(CN(Cc3cccs3)C(c3nnnn3C3CCCC3)C(C)C)c(=O)[nH]c12 (stereo not drawn), the max dye-equivalent concentration was “inactive”. With CCOc1ccc(C(C)C)cc1S(=O)(=O)n1nc(C)cc1C the max dye-equivalent concentration was “inactive”. With COc1ccccc1-c1cc(C(=O)NCCCn2ccnc2)no1 the max dye-equivalent concentration was “inactive”. With COc1ccc(-n2c(SCC(=O)NCc3cccs3)nnc2-c2ccoc2C)cc1 the max dye-equivalent concentration was 23 nM (active). With CCOc1ccc2nc(NC(=O)CSc3nc4c(c(=O)n(C)c(=O)n4C)n3CC)sc2c1 the max dye-equivalent concentration was “inactive”. For O=C(c1csnn1)N1CCC2(CCN(Cc3nccs3)CC2)CC1, the max dye-equivalent concentration was “inactive”. With CCOc1ccccc1-n1c(SCC(=O)N2CCCC2)nnc1-c1ccoc1C the max dye-equivalent concentration was “inactive”. In the case of Cc1nn(-c2ccccc2)c(C)c1C(=O)OCC(=O)NC(=O)NC1CCCCC1, the max dye-equivalent concentration is reported as “inactive”. For COc1ccc(CNC2CCCCC2)cc1, the max dye-equivalent concentration was “inactive”. For CCOc1ccccc1NC(=O)Nc1cc(OC)ccc1OC, the max dye-equivalent concentration was “inactive”. For COCCNC(=O)c1snc2ccc(Cl)cc12, the max dye-equivalent concentration was 49 nM (active). For O=C(Nc1cccc(NC(=O)N2CCN(c3ccccc3)CC2)c1)N1CCN(c2ccccc2)CC1, the max dye-equivalent concentration was “inactive”. For COc1ccc(C2C3=C(CC(C)(C)CC3=O)Oc3ncn4nc(-c5cccnc5)nc4c32)cc1OC (stereo not drawn), the max dye-equivalent concentration was “inactive”. For CC1(C)Cc2c(sc3nc4n(c(=N)c23)CCCCC4)CO1, the max dye-equivalent concentration was “inactive”. For COc1ccc(Cl)cc1S(=O)(=O)Nc1cccc(C(=O)O)c1, the max dye-equivalent concentration was “inactive”. In the case of c1ccc(-n2ncc3c(N4CCCC4)ncnc32)cc1, the max dye-equivalent concentration is reported as “inactive”. In the case of CN(C)/C=C/c1c(C#N)c(=O)ncn1Cc1ccccc1, the max dye-equivalent concentration is reported as “inactive”. In the case of CCOc1ccc2cc(C#N)c(SCC(=O)OC)nc2c1, the max dye-equivalent concentration is reported as 37 nM (active). For N#CNC1=NCN(CCc2ccccc2)CN1, the max dye-equivalent concentration was “inactive”. In the case of COc1ccccc1CNc1ncnc2ccc(-c3ccc4c(c3)OCO4)cc12, the max dye-equivalent concentration is reported as “inactive”. In the case of C=CCn1c(COc2ccccc2)nnc1SCC(=O)NCC(=O)OCC, the max dye-equivalent concentration is reported as “inactive”. With Cc1ccc(C(=O)CSc2nnc(Cn3nnc4ccccc43)n2C)cc1 the max dye-equivalent concentration was “inactive”. In the case of Cc1cc(NC(=O)c2cc(-c3cccs3)on2)nn1Cc1ccc(Cl)cc1, the max dye-equivalent concentration is reported as “inactive”. For CCN(C(=O)CSc1ncn[nH]1)c1cccc2ccccc12, the max dye-equivalent concentration was “inactive”. In the case of COC(=O)c1ccc(NCC(=O)c2ccccc2)cc1, the max dye-equivalent concentration is reported as “inactive”. In the case of CC(=NCC1CCCO1)c1c(O)[nH]c(=O)[nH]c1=O (stereo not drawn), the max dye-equivalent concentration is reported as “inactive”. With CC(C)C(=O)N1c2ccccc2NC2=C(C(=O)CCC2)C1c1ccc(N(C)C)cc1 (stereo not drawn) the max dye-equivalent concentration was “inactive”. For COc1ccc(CCNC(=O)C2CCN(c3nn4c(=O)cc(C)nc4s3)CC2)cc1OC, the max dye-equivalent concentration was “inactive”. For CCc1nnc(NC(=O)C2CCCN2S(=O)(=O)c2ccccc2)s1 (stereo not drawn), the max dye-equivalent concentration was 18 nM (active). In the case of COc1ccc(-n2c(=O)c(-c3cn(C)c4ccccc34)nc3cnc(OC)nc32)cc1, the max dye-equivalent concentration is reported as “inactive”. With CCOC(=O)c1[nH]c2ccc(C)cc2c1N=C(C)N(C)C the max dye-equivalent concentration was 31 nM (active). With CN(c1nc2ccccc2n2c(-c3ccco3)nnc12)S(=O)(=O)c1ccccc1 the max dye-equivalent concentration was 39 nM (active). For COc1ccc(OC)c(NC(=O)CSc2nc(N)c(-c3ccccc3)c(=O)[nH]2)c1, the max dye-equivalent concentration was “inactive”. In the case of C=CCOc1ccc(/C=N/n2cncn2)cc1OC, the max dye-equivalent concentration is reported as “inactive”. In the case of N#Cc1ccc(CN2CCCC3(CCN(C(=O)c4ccco4)CC3)C2)cc1, the max dye-equivalent concentration is reported as “inactive”.
